Among the data in PubChem BioAssay (NCI) are growth inhibition values, retold here.

The structures appear in SMILES notation. This is part of a sample that, as a whole, favours compounds with a hit. Of some 79,000 tested, about 15% had one in any assay. Values without a mark were called inactive. Active and inactive are the calls of the source. Rule as the data show it: active = growth inhibition above about 70%; inactive = the rest.

One assay is described as follows: NCI Yeast Anticancer Drug Screen. Data for the sgs1 mgt1 strain (AID 161).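 Also: 0% = growth of cultures given vehicle only.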 The note with it: S. cerevisiae sgs1 mgt1 strain, at 50.0 µM, active compounds read high. The method in brief:
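Percent growth inhibition was derived by comparing compound-exposed mutant yeast with vehicle-exposed cultures. The strain carries alterations in DNA damage repair.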
For the compound `CCOC(=O)C1CC(O)c2ccc(Cl)cc2N1` (stereo not given), the growth inhibition is 20.6%.
Take `C1=C(c2ccccc2)OC(c2ccccc2)=C(c2ccccc2)[P+]1(c1ccccc1)c1ccccc1`: the growth inhibition was 99.7% (active).
`COc1ccc(N(N=Nc2ccccc2)C(C)=O)cc1`: the growth inhibition was 30.9%.
Consider `CCOC(=O)c1nnn(Cc2ccccc2)c1N`, for which the growth inhibition was 3.75%.
On the same count and under the same terms, for `CCCc1nc(N)nc(C(=O)Nc2cccc(C(F)(F)F)c2)c1CC` the value was 5.1%; for `CCOc1ccccc1NCN1C(=O)c2ccccc2C1=O`, -12.2%; for `COc1cc(C2c3cc4c(cc3OC(N3CCNCC3)C2C)OCO4)cc(OC)c1OC` (stereo not given), -27.8%.
For the compound `C=C(CCCCCCCCC)CC(=O)SCCNC(=O)CCNC(=O)C(O)C(C)(C)COP(=O)(O)OP(=O)(O)OCC1OC(n2cnc3c(N)ncnc32)C(O)C1OP(=O)(O)O` (stereo not given), the growth inhibition is 0.55%.
Consider `CSc1ccc(C(=C=C=C(c2ccc(SC)s2)c2ccc(SC)s2)c2ccc(SC)s2)s1`, for which the growth inhibition was 2.85%.
In the case of `COC1=C(OC)C(=O)C(Sc2ccc3ccccc3c2)=C(Cl)C1=O`, the growth inhibition is 93.8% (active).
As to `CCOC(=O)NC(N)=O`, the growth inhibition was 14.2%.
Regarding `CC(=O)N1Cc2c(N)ncnc2C1C` (stereo not given), the growth inhibition was -18.8%.
As for `CCC(=O)Oc1ccc(OCc2ccccc2)cc1`, the growth inhibition is -31.4%.
With `O=C(O)c1cccc(Br)c1`, the growth inhibition was -8.4%.
Same read-out and setting: for `CCOC(=N)c1ccc(C(=N)OCC)cc1` the value was -29.4%; for `O=P(O)(O)OC1C(OP(=O)(O)O)C(OP(=O)(O)O)C(OP(=O)(O)O)C(OP(=O)(O)O)C1OP(=O)(O)O.[Cu+2]` (stereo not given), -14.7%.
`Cc1onc(-c2c(F)cccc2Cl)c1-c1ncc(-c2ccc(Cl)cc2)o1`: the growth inhibition is 29.4%.
On the same count and under the same terms, the same measure for `CSC1C(OC(=O)c2ccccc2)C(COC(=O)c2ccccc2)OC1n1cnc2ncnc(NC(=O)c3ccccc3)c21` (stereo not given): 34.6%; for `CC(NN(C)C(=S)Nc1ccccc1)c1ccccn1` (stereo not given): -9.15%; for `CCOC(=O)C(=O)C(/C(=N/N(C)C)C(=O)Nc1ccc(C)cc1C)c1nc2ccccc2[nH]c1=O` (stereo not given): 3.8%.
For `CC(=O)c1ccc(N=C2C(=O)Nc3ccccc32)cc1`, the growth inhibition was 10.4%.
As for `O=[N+]([O-])c1ccc(-c2nc3ncncc3[nH]2)cc1`, the growth inhibition is -0.75%.
Turning to `Cc1cc(N=Nc2ccc(N(C)C)cc2)ccn1`, the growth inhibition is 6.1%.
For the compound `C1CCC2(CC1)OCCS2`, the growth inhibition was 11.2%.
Take `O=C1NC2(CCCC2)C(=O)N2CCCC12` (stereo not given): the growth inhibition is 17.7%.
The same measure, in the same setting: the same measure for `CN(C)/C=N/c1nc2ncn(CCOC(=O)c3ccccc3)c2c(=O)[nH]1`: 11.3%; for `CN(C)/N=C\c1ccc(C(=O)O)cc1`: 8.5%; for `CCCCCC[n+]1ccc(C(=O)c2ccccc2)cc1`: 19.9%.
As to `O=C1NNC2(C(=O)N1)c1ccccc1-c1ccccc12`, the growth inhibition was 28.1%.
`O=C1NC(=O)C(c2ccc(C(=O)O)cc2)N1` (stereo not given): the growth inhibition is 0.05%.
Turning to `CCCCCCCCOc1ccc(Cl)cc1`, the growth inhibition was -5.35%.
Turning to `Cc1cccc2c1Oc1ccccc1C2NC(=O)OCCc1ccccc1` (stereo not given), the growth inhibition was -7.25%.
Regarding `COc1ccc(C(=O)c2cc(S(=O)(=O)O)c(OC)cc2O)c(O)c1`, the growth inhibition was -31.2%.
Consider `CCNCc1cc(Nc2nc(NC3CCC(N(C)C)CC3)c3ccccc3n2)ccc1OC` (stereo not given), for which the growth inhibition is -5.8%.
As for `Cc1cc(C)n2nc3c4ccsc4ncc3c2n1`, the growth inhibition is -15.9%.
As for `Cc1c(C(=O)CSc2nc3ccccc3c(=O)n2-c2ccccc2)c(=O)n(-c2ccccc2)n1C`, the growth inhibition is -18.1%.
Same read-out and setting: for `NOCCCCON` the value was 8.95%; for `CC12CCC3c4ccc(O)cc4CCC3C1CC(OC1OC(C(=O)O)C(O)C(O)C1O)C2O` (stereo not given), 13.5%.
`C=CCOC(=O)CC`: the growth inhibition is -13%.
For `COc1cc(NCCCCCNC(C)C)c2ncccc2c1`, the growth inhibition was 35.3%.

A further assay is described as follows: NCI Yeast Anticancer Drug Screen. Data for the cln2 rad14 strain (AID 165).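 Also: 0% = growth equal to vehicle treated cultures.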 The note with it: S. cerevisiae cln2 rad14 strain, at 50.0 µM, active compounds read high. The method in brief: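 Relative to vehicle controls, growth inhibition of compound-treated cln2 rad14 yeast was recorded.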
Take `CCOC(=O)C1CC(O)c2ccc(Cl)cc2N1` (stereo not given): the growth inhibition was 16.1%.
As for `C1=C(c2ccccc2)OC(c2ccccc2)=C(c2ccccc2)[P+]1(c1ccccc1)c1ccccc1`, the growth inhibition was 99.7% (active).
On to `COc1ccc(N(N=Nc2ccccc2)C(C)=O)cc1`, for which the growth inhibition is -4.75%.
As to `CCOC(=O)c1nnn(Cc2ccccc2)c1N`, the growth inhibition is 26.1%.
With `CCCc1nc(N)nc(C(=O)Nc2cccc(C(F)(F)F)c2)c1CC`, the growth inhibition was 4.05%.
`CCOc1ccccc1NCN1C(=O)c2ccccc2C1=O`: the growth inhibition is -8.65%.
Turning to `COc1cc(C2c3cc4c(cc3OC(N3CCNCC3)C2C)OCO4)cc(OC)c1OC` (stereo not given), the growth inhibition is -22.7%.
Turning to `C=C(CCCCCCCCC)CC(=O)SCCNC(=O)CCNC(=O)C(O)C(C)(C)COP(=O)(O)OP(=O)(O)OCC1OC(n2cnc3c(N)ncnc32)C(O)C1OP(=O)(O)O` (stereo not given), the growth inhibition is -17%.
For `CSc1ccc(C(=C=C=C(c2ccc(SC)s2)c2ccc(SC)s2)c2ccc(SC)s2)s1`, the growth inhibition is -24.2%.
As to `COC1=C(OC)C(=O)C(Sc2ccc3ccccc3c2)=C(Cl)C1=O`, the growth inhibition was 94.4% (active).
The same measure, in the same setting: the same measure for `CCOC(=O)NC(N)=O`: -8.1%; for `CC(=O)N1Cc2c(N)ncnc2C1C` (stereo not given): -7.25%.
`CCC(=O)Oc1ccc(OCc2ccccc2)cc1`: the growth inhibition was -4%.
For the compound `O=C(O)c1cccc(Br)c1`, the growth inhibition was -38.2%.
Take `CCOC(=N)c1ccc(C(=N)OCC)cc1`: the growth inhibition was -20.8%.
`O=P(O)(O)OC1C(OP(=O)(O)O)C(OP(=O)(O)O)C(OP(=O)(O)O)C(OP(=O)(O)O)C1OP(=O)(O)O.[Cu+2]` (stereo not given): the growth inhibition is -10.9%.
Consider `Cc1onc(-c2c(F)cccc2Cl)c1-c1ncc(-c2ccc(Cl)cc2)o1`, for which the growth inhibition is 0.8%.
As for `CSC1C(OC(=O)c2ccccc2)C(COC(=O)c2ccccc2)OC1n1cnc2ncnc(NC(=O)c3ccccc3)c21` (stereo not given), the growth inhibition is 29.4%.
For `CC(NN(C)C(=S)Nc1ccccc1)c1ccccn1` (stereo not given), the growth inhibition is -10.8%.
The same measure, in the same setting: the same measure for `CCOC(=O)C(=O)C(/C(=N/N(C)C)C(=O)Nc1ccc(C)cc1C)c1nc2ccccc2[nH]c1=O` (stereo not given): 11.7%; for `CC(=O)c1ccc(N=C2C(=O)Nc3ccccc32)cc1`: 19.8%.
On to `O=[N+]([O-])c1ccc(-c2nc3ncncc3[nH]2)cc1`, for which the growth inhibition was 13.1%.
Take `Cc1cc(N=Nc2ccc(N(C)C)cc2)ccn1`: the growth inhibition is -52.8%.
`C1CCC2(CC1)OCCS2`: the growth inhibition is 7.8%.
Take `O=C1NC2(CCCC2)C(=O)N2CCCC12` (stereo not given): the growth inhibition was -5.75%.
Turning to `CN(C)/C=N/c1nc2ncn(CCOC(=O)c3ccccc3)c2c(=O)[nH]1`, the growth inhibition is 10.6%.
Consider `CN(C)/N=C\c1ccc(C(=O)O)cc1`, for which the growth inhibition was -11.9%.
Turning to `CCCCCC[n+]1ccc(C(=O)c2ccccc2)cc1`, the growth inhibition was 7.9%.
As for `O=C1NNC2(C(=O)N1)c1ccccc1-c1ccccc12`, the growth inhibition was 24.9%.
With `O=C1NC(=O)C(c2ccc(C(=O)O)cc2)N1` (stereo not given), the growth inhibition was 8.45%.
With `CCCCCCCCOc1ccc(Cl)cc1`, the growth inhibition is -35.2%.
For `Cc1cccc2c1Oc1ccccc1C2NC(=O)OCCc1ccccc1` (stereo not given), the growth inhibition is -9.15%.
On to `COc1ccc(C(=O)c2cc(S(=O)(=O)O)c(OC)cc2O)c(O)c1`, for which the growth inhibition was -1.6%.
As for `CCNCc1cc(Nc2nc(NC3CCC(N(C)C)CC3)c3ccccc3n2)ccc1OC` (stereo not given), the growth inhibition is 28.3%.
On to `Cc1cc(C)n2nc3c4ccsc4ncc3c2n1`, for which the growth inhibition was 2.45%.
In the case of `Cc1c(C(=O)CSc2nc3ccccc3c(=O)n2-c2ccccc2)c(=O)n(-c2ccccc2)n1C`, the growth inhibition is 37.7%.
With `NOCCCCON`, the growth inhibition is -66.8%.
As for `CC12CCC3c4ccc(O)cc4CCC3C1CC(OC1OC(C(=O)O)C(O)C(O)C1O)C2O` (stereo not given), the growth inhibition is 2.4%.
Consider `C=CCOC(=O)CC`, for which the growth inhibition was -6.05%.
On to `COc1cc(NCCCCCNC(C)C)c2ncccc2c1`, for which the growth inhibition is 27.9%.
